Reference: PubChem BioAssay (Tox21)
Values joined by “and” are separate entries in the source; they are usually repeats but may differ in a detail not shown here. Equal values may be shown once. Records with an inconclusive call do not appear. Active and inactive are the calls of the source. Unless noted, calls follow the shape of the full dose curve.

Assays:
[1] = Nuclear factor erythroid 2-related factor 2/antioxidant responsive element (Nrf2/ARE) small molecule agonists: qHTS cell viability counter screen in human keratinocytes (AID 1919968; active = well fitted curve in the direction sought with a large enough effect in the repeat runs; an effect the other way counts as inactive or inconclusive; also: nearly all actives have a fitted effect of over 55% in size; also: potency is read from the fitted curve at half-maximal effect)
Summary of the method: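 Cells of the KeratinoSens line were plated at 1,500 per well and left for 5 h before compound transfer from DMSO stocks. After a 23 h incubation (37 C, 5% CO2), CellTiter-Fluor was added. Signal was taken as fluorescence intensity 1 h later.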

[2] = Nuclear factor erythroid 2-related factor 2/antioxidant responsive element (Nrf2/ARE) small molecule agonists: luciferase reporter gene qHTS assay in human keratinocytes (AID 1919969); also: nearly all actives have a fitted effect of over 35% in size; also: potency is read from the fitted curve at half-maximal effect
[3] = biological target: KiSS-1 receptor (Homo sapiens) (UniProt Q969F8); assay: Human kisspeptin (KISS1R) small molecule agonists, calcium flux assay in KISS1R-HEK293 cells (AID 1920064; active = well fitted curve in the direction sought with a large enough effect in the repeat runs; an effect the other way counts as inactive or inconclusive)
KiSS-1 receptor (Homo sapiens), sequence (Q969F8 whole entry, looked up): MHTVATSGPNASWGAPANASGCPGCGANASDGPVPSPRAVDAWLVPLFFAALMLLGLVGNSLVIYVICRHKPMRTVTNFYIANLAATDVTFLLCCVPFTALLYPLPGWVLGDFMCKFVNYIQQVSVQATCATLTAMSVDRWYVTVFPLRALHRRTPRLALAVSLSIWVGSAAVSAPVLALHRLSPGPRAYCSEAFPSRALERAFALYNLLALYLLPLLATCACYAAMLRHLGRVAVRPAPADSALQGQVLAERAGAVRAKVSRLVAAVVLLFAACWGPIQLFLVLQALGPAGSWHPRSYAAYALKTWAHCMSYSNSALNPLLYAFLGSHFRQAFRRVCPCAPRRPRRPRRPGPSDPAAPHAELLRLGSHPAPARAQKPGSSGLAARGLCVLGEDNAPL
Summary of the method: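 Cell line: HEK293, stable human KISS1R. Dye loading 1 h at 37 C after 18 h culture. Read: kinetic fluorescence, 480/540 nm, 3 min at 1 s intervals.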

[4] = G protein-coupled receptor (GPCR) small molecule agonists, calcium flux assay: HEK293 wild type cell line counter screen (AID 1920065)
Summary of the method: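 Tox21 10K compounds, 15 concentrations each in triplicate, pin-transferred in DMSO onto dye-loaded cells; kinetic read at 480/540 nm for 3 min, 1 s intervals.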

[5] = p53 small molecule agonists, cell-based qHTS assay with human liver microsomes (AID 1963577);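 also: p53 response element beta-lactamase reporter cells with liver microsomes plus NADPH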
Summary of the method: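 Metabolically competent format: test substances, human liver microsomes and NADPH (both 0.5 mg/mL final) incubated with p53RE-bla cells 16 h at 37 C. Beta-lactamase reporter signal then quantified by fluorescence.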

[6] = p53 small molecule agonists, cell-based qHTS assay with human liver microsomes: qHTS cell viability counter screen (AID 1963579); also: nearly all actives have a fitted effect of over 45% in size
Summary of the method: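 Tox21 library compounds, delivered from DMSO stocks, were tested on p53RE-bla cells together with 0.5 mg/mL human liver microsomes and 0.5 mg/mL NADPH (final) over 16 h at 37 C; CellTiter-Glo luminescence served as the cytotoxicity measure.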

[7] = p53 small molecule agonists, cell-based qHTS assay with rat liver microsomes: qHTS cell viability counter screen (AID 1963580); also: nearly all actives have a fitted effect of over 45% in size; also: potency is read from the fitted curve at half-maximal effect
Summary of the method: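 After the beta-lactamase ratio was read, CellTiter-Glo was added to the same wells and luminescence measured at 30 min; cells had been treated 16 h at 37 C with compounds, rat liver microsomes and NADPH (0.5 mg/mL final each).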

[8] = p53 small molecule agonists, cell-based qHTS assay: qHTS cell viability counter screen (AID 1963581); also: nearly all actives have a fitted effect of over 45% in size; also: potency is read from the fitted curve at half-maximal effect
Summary of the method: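 ATP content measured by luminescence in HCT-116 p53RE-bla cells treated 16 h at 37 C, same wells as the reporter screen.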

[9] = biological target: 5-hydroxytryptamine receptor 2A (Homo sapiens) (UniProt P28223); assay: 5-hydroxytryptamine receptor 2A (HTR2A) small molecule antagonists, cell-based qHTS assay (AID 1963586); also: nearly all actives have a fitted effect of over 45% in size
5-hydroxytryptamine receptor 2A (Homo sapiens), sequence (P28223 whole entry, looked up): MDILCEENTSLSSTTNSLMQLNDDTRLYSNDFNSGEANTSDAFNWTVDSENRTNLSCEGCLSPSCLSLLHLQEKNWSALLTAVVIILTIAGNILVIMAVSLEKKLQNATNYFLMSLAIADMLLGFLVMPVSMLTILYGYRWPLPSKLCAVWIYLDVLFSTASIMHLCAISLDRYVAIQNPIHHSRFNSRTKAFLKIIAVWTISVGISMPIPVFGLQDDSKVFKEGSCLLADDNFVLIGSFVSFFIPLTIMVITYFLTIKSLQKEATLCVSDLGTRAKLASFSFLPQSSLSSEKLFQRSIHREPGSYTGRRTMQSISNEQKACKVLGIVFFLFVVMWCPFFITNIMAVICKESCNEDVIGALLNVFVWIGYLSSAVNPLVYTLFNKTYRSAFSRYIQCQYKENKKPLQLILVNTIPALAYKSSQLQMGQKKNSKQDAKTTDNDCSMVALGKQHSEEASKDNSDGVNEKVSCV
Summary of the method: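 CHO cells stably expressing human HTR2A were plated for 18 h at 37 C, then loaded with calcium dye for 1 h. Compounds were preincubated 5 min at room temperature before DOI (4 nM solution) was added. Kinetic fluorescence was read for 3 min.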

[10] = biological target: 5-hydroxytryptamine receptor 2A (Homo sapiens) (UniProt P28223); assay: 5-hydroxytryptamine receptor 2A (HTR2A) small molecule agonists, cell-based qHTS assay (AID 1963587); also: nearly all actives have a fitted effect of over 30% in size
Summary of the method: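 CHO cells stably expressing human HTR2A, plated 18 h, loaded with calcium dye 1 h at 37 C. Agonist mode: compounds added and intracellular calcium fluorescence recorded kinetically for 2 min at 1 sec intervals.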

[11] = biological target: Muscarinic acetylcholine receptor M1 (Homo sapiens) (UniProt P11229); assay: Cholinergic receptor muscarinic 1 (CHRM1) small molecule antagonists, cell-based qHTS assay (AID 1963588); also: nearly all actives have a fitted effect of over 40% in size
Muscarinic acetylcholine receptor M1 (Homo sapiens), sequence (P11229 whole entry, looked up): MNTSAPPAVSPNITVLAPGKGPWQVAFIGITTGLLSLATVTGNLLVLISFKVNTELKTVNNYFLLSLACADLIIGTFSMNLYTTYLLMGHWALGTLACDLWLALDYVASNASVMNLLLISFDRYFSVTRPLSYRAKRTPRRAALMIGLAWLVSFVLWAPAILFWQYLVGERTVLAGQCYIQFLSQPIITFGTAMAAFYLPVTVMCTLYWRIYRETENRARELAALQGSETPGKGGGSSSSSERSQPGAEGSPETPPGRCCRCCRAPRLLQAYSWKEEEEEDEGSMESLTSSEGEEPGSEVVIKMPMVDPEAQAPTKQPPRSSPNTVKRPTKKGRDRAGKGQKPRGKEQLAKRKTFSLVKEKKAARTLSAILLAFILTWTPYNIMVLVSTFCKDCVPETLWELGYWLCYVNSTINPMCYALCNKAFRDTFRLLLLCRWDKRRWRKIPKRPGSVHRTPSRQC
Summary of the method: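 Compounds were tested at 15 concentrations in three independent runs. Dye-loaded CHRM1-CHO cells were exposed 5 min at room temperature before stimulation by acetylcholine added at 50nM. Intracellular calcium was read kinetically on FDSS for 3 min.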

[12] = biological target: Muscarinic acetylcholine receptor M1 (Homo sapiens) (UniProt P11229); assay: Cholinergic receptor muscarinic 1 (CHRM1) small molecule agonists, cell-based qHTS assay (AID 1963589); also: nearly all actives have a fitted effect of over 35% in size
Summary of the method: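 Homogeneous fluorescence calcium flux, agonist mode. Human M1-expressing CHO cells; compound dosed at 15 concentrations, three independent runs; signal sampled every 1 sec.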

[13] = cAMP Responsive Elements (CRE) small molecule agonists, cell-based qHTS assay (AID 1963590)
Summary of the method: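 HEK 293T cells stably bearing CRE-bla were plated at 2,000 cells per well and rested 18 h. Compounds, positive controls or DMSO were added for 3 h at 37 C. LiveBLAzer B/G substrate was then loaded for 2 h at room temperature.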

[14] = cAMP Responsive Elements (CRE) small molecule antagonists, cell-based qHTS assay (AID 1963591; active = well fitted inhibition curve with a large enough effect in the signal ratio in the repeat runs, not every such curve was filed as active; the % refers to the signal ratio; also: potency is read from the fitted curve at half-maximal effect)
Summary of the method: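 First, CRE-bla HEK293T cells settled 18 h at 37 C. Next, compound and 0.25 uM final NKH477 were applied for 3 h. Last, LiveBLAzer B/G substrate was loaded for 2 h at room temperature.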

[15] = biological target: Beta-2 adrenergic receptor (Homo sapiens) (UniProt P07550); assay: Adrenergic beta2 receptor (ADRB2) small molecule antagonists, cell-based qHTS assay (AID 1963592); also: series mostly up to about 92 µM; nearly all actives have a fitted effect of over 50% in size
Beta-2 adrenergic receptor (Homo sapiens), sequence (P07550 whole entry, looked up): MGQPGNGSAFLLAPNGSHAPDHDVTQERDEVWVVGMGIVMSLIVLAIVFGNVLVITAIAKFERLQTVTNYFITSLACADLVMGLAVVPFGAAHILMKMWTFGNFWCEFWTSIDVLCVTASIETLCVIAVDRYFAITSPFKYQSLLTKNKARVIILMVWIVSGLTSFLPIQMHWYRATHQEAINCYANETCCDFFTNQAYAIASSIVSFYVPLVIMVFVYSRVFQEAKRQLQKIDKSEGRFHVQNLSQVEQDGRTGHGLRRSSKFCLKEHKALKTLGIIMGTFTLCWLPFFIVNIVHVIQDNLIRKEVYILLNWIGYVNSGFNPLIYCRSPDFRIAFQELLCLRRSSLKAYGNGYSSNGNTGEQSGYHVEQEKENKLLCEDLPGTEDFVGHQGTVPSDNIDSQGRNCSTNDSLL
Summary of the method: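 Assay format: CHO-ADRB2 cells, 18-20hr seeding at 37C/5% CO2, then compound plus 1nM isoproterenol agonist mix for 0.5hr RT. Homogeneous time-resolved fluorescence cAMP detection after 1hr, expressed as 665/615 nm ratio.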

[16] = biological target: D(2) dopamine receptor (Homo sapiens) (UniProt P14416); assay: Dopamine D2 receptor (DRD2) small molecule agonists, cell-based qHTS assay (AID 1963594); also: nearly all actives have a fitted effect of over 35% in size
D(2) dopamine receptor (Homo sapiens), sequence (P14416 whole entry, looked up): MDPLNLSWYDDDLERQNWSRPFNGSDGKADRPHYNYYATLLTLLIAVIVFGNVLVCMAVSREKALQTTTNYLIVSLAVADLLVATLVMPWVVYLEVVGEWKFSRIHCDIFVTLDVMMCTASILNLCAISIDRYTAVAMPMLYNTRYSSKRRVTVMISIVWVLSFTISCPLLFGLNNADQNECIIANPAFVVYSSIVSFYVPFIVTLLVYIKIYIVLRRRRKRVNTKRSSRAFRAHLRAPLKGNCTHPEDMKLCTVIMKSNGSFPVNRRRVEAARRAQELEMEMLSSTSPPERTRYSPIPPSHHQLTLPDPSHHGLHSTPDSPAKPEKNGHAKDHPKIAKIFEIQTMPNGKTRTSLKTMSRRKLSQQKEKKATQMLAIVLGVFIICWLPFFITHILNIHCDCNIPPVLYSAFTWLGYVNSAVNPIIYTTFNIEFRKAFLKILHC
Summary of the method: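 HEK293 cells stably expressing human DRD2, pre-treated with PDE inhibitor Ro20-1724 (0.1 mM final) and compound 10 min at room temperature, then stimulated with NKH477 (200nM […]) for 30 min. cAMP read by HTRF (665/620 nm).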

[17] = p53 small molecule agonists, cell-based qHTS assay with rat liver microsomes (AID 1963578)
Summary of the method: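 Each plate received p53RE-bla cells, then compound, then rat liver microsomes and NADPH (both 0.5 mg/mL final). Plates were held 16 h at 37 C, and beta-lactamase activity was detected with LiveBLAzer over 2 h.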

[18] = p53 small molecule agonists, cell-based qHTS assay (AID 1963582; active = well fitted activation curve with a large enough effect in the signal ratio in the repeat runs, not every such curve was filed as active; the % refers to the signal ratio; also: potency is read from the fitted curve at half-maximal effect)
Summary of the method: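 16 h compound exposure (37 C) of p53 response element–bla cells, preceded by 5 h recovery at 37 C/5% CO2; read-out via LiveBLAzer B/G FRET substrate, 2 h RT, fluorescence intensity.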

[19] = biological target: Beta-2 adrenergic receptor (Homo sapiens) (UniProt P07550); assay: Adrenergic beta2 receptor (ADRB2) small molecule agonists, cell-based qHTS assay (AID 1963593);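 also: CHO cells stably overexpressing human ADRB2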
Summary of the method: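 CHO cells stably over-expressing ADRB2 were plated overnight at 37C, then dosed with compounds plus a stimulation mix containing 100uM IBMX and 25uM Ro-20-1724 for 0.5hr at room temperature. cAMP was measured by HTRF competition, 1hr.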

[20] = biological target: D(2) dopamine receptor (Homo sapiens) (UniProt P14416); assay: Dopamine D2 receptor (DRD2) small molecule antagonists, cell-based qHTS assay (AID 1963595; active = well fitted inhibition curve with a large enough effect in the signal ratio in the repeat runs, with a control signal flat; the % refers to the signal ratio)
Summary of the method: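 HEK293 cells stably expressing DRD2 were preincubated with 0.1 mM Ro20-1724, then with compound for 10 min at room temperature. Cells were stimulated with 200 nM NKH477 plus 12 nM quinpirole for 30 min, and cAMP was read by HTRF.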
% is scaled to controls: 0 for no effect and ±100 for the full control effect.

Fc1c(F)c(F)c(Br)c(F)c1F
inactive: Potency [1] | Potency [2] | Potency [3] | Potency [4] | Potency [5] | Potency [6] | Potency [7] | Potency [8] | Potency [9] | Potency [10] | Potency [11] | Potency [12] | Potency [13] | Potency [14] | Potency [15] | Potency [16]

CCOC(=O)n1ccn(C)c1=S
inactive: Potency [1] | Potency [2] | Potency [3] | Potency [4] | Potency [5] | Potency [17] | Potency [7] | Potency [8] | Potency [18] | Potency [13] | Potency [14] | Potency [19] | Potency [16] | Potency [20]

NCCN1CCNC1=O
inactive: Potency [1] | Potency [2] | Potency [3] | Potency [4] | Potency [5] | Potency [17] | Potency [6] | Potency [7] | Potency [9] | Potency [10] | Potency [11] | Potency [12] | Potency [13] | Potency [14] | Potency [15] | Potency [16] | Potency [20]

Nc1ccc(Oc2ccc(Cl)cc2)cc1
inactive: Potency [1] | Potency [2] | Potency [3] | Potency [4] | Potency [5] | Potency [6] | Potency [7] | Potency [8] | Potency [18] | Potency [9] | Potency [10] | Potency [12] | Potency [13] | Potency [14] | Potency [15] | Potency [16] | Potency [20]

Clc1ccccc1-c1nc(-c2ccncc2)no1
active: Potency [2] 2.11 µM
inactive: Potency [1] | Potency [3] | Potency [4] | Potency [5] | Potency [17] | Potency [7] | Potency [8] | Potency [18] | Potency [9] | Potency [10] | Potency [11] | Potency [12] | Potency [13] | Potency [14] | Potency [15] | Potency [19] | Potency [16]

O=c1[nH]c(=O)n([C@H]2CCCO2)cc1F
inactive: Potency [1] | Potency [2] | Potency [3] | Potency [4] | Potency [5] | Potency [17] | Potency [7] | Potency [8] | Potency [18] | Potency [13] | Potency [14] | Potency [15] | Potency [19] | Potency [16] | Potency [20]

CCCCCCCCCCCC(=O)N(C)CC(=O)O
inactive: Potency [1] | activity, positive = activation [2] 0.794% [at 8.39 µM] | Potency [3] | Potency [4] | Potency [6] | Potency [7] | Potency [8] | Potency [9] | Potency [10] | Potency [11] | activation [12] -0.383% [at 6.97 µM] | activation [13] -0.74% [at 8.39 µM] | activity change, negative = inhibition [14] 5.29% [at 8.39 µM] | Potency [15] | Potency [19] | Potency [16] | Potency [20]

CC(=O)CC(=O)Nc1ccccc1C
inactive: Potency [1] | Potency [2] | Potency [3] | Potency [4] | Potency [17] | Potency [6] | Potency [7] | Potency [8] | Potency [18] | Potency [9] | Potency [10] | Potency [11] | Potency [12] | Potency [13] | Potency [14] | Potency [15] | Potency [19] | Potency [16] | Potency [20]

Nc1ccc(Cl)c(N)c1
inactive: Potency [1] | Potency [2] | Potency [3] | Potency [4] | Potency [6] | Potency [7] | Potency [8] | Potency [9] | Potency [10] | Potency [11] | Potency [12] | Potency [13] | Potency [14] | Potency [15] | Potency [19] | Potency [16] | Potency [20]

CCCC(=O)Nc1ccc(O)c(C(C)=O)c1
inactive: Potency [1] | Potency [2] | Potency [3] | Potency [4] | Potency [17] | Potency [6] | Potency [7] | Potency [8] | Potency [18] | Potency [9] | Potency [10] | Potency [11] | Potency [12] | Potency [13] | Potency [14] | Potency [15] | Potency [16]

CC(C)=CCC/C(C)=C/C#N
inactive: Potency [1] | Potency [2] | Potency [3] | Potency [4] | Potency [5] | Potency [17] | Potency [7] | Potency [8] | Potency [18] | Potency [9] | Potency [10] | Potency [11] | Potency [12] | Potency [13] | Potency [15] | Potency [19] | Potency [16]

CC1=CC[C@@H](C(C)(C)O)CC1
inactive: Potency [1] | Potency [2] | Potency [3] | Potency [4] | Potency [5] | Potency [7] | Potency [8] | Potency [18] | Potency [9] | Potency [10] | Potency [11] | Potency [12] | Potency [13] | Potency [14] | Potency [15] | Potency [19] | Potency [16] | Potency [20]

O=C(Nc1ccc([N+](=O)[O-])cc1)Nc1ccc([N+](=O)[O-])cc1 (tested in a mixture with another compound)
inactive: Potency [1] | Potency [2] | Potency [3] | Potency [4] | Potency [5] | Potency [6] | Potency [7] | Potency [8] | Potency [18] | Potency [9] | Potency [10] | Potency [11] | Potency [12] | Potency [13] | Potency [15] | Potency [19] | Potency [16]

COc1cccc2c1C(=O)c1c(O)c3c(c(O)c1C2=O)C[C@@](O)(C(=O)CO)C[C@@H]3O[C@H]1C[C@H](N)[C@H](O)[C@H](C)O1
inactive: Potency [3] | Potency [4] | Potency [17] | Potency [6] | Potency [8] | Potency [13]
active: Potency [1] 7.5 µM | Potency [2] 2.73 µM and 6.68 µM | Potency [18] 0.457 µM | Potency [14] 26.6 µM

CN(C)c1ccc(C(=C2C=CC(=[N+](C)C)C=C2)c2ccc(N(C)C)cc2)cc1
active: Potency [1] 7.66 µM and 13.7 µM | Potency [2] 6.08 µM | Potency [7] 22.8 µM and 36.3 µM | Potency [8] 18.1 µM and 40.8 µM and 17.8 µM
inactive: Potency [3] | Potency [4] | Potency [5] | Potency [17] | Potency [18]

O=C1c2ccccc2CCc2ccccc21
inactive: Potency [1] | Potency [2] | Potency [3] | Potency [4] | Potency [6] | Potency [7] | Potency [8] | Potency [9] | Potency [10] | Potency [11] | Potency [12] | Potency [13] | Potency [14] | Potency [16] | Potency [20]
